# TDP1 cell noCPT – qHTS for Inhibitors of human tyrosyl-DNA phosphodiesterase 1 (TDP1): qHTS in cells in absence of CPT | 420,000 tested, 15% active | Potency, µM (series often up to 46.2 µM), without a hit: at the highest dose activity change, negative = growth inhibition, actives largely listed as inhibitors | DT40 Tdp1-/- hTDP1 cells, no CPT, ATP luminescence, 48 h; note: nearly all actives have a fitted effect of over 55% in size
#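 Stably hTDP1-transfected Tdp1-null chicken DT40 cells were treated with library compounds minus camptothecin and grown for at least 48 hr at 37 °C, after which cellular ATP was quantified by luminescence.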
# HT1080 IDH1KD tx – HT-1080 IDH1 knockdown cell toxicity (counter line); HT-1080 IDH1 knockdown viability, ATP luminescence, 48 h; 360,000 tested, 2% active; Potency, µM (top dose mostly 46.1 µM), without a hit: at the highest dose activity, negative = toxicity, hits mostly cytotoxic;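 note: 0% = DMSO wells and -100% = cell-free medium wells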
#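 Luminescent ATP read-out (CellTiter-Glo, 10 min at room temperature) after 48 h compound exposure at 37 °C gave viability of IDH1-knockdown HT-1080 cells. Activity was normalised to DMSO and cell-free wells, then fitted as concentration-response curves.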
# DT40 TDP1 CPT – growth inhibition of DT40 Tdp1-/-;hTDP1 cells with camptothecin (screen for TDP1 inhibitors). chicken DT40 Tdp1-/-;hTDP1 cells + 20 nM CPT, ATP luminescence, 48 h. Potency, µM (top dose mostly 46.2 µM), without a hit: at the top dose activity change, negative = growth inhibition, hits mostly inhibitors. 420,000 tested, 12% active. AID 686979; note: nearly all actives have a fitted effect of over 55% in size
#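 Chicken DT40 Tdp1-/- cells stably complemented with human TDP1 were seeded at 400 cells/well in medium containing 20 nM camptothecin, exposed to pin-transferred compounds, and grown at 37 °C for at least 48 hr. Viability was read as ATP luminescence.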
# KB-3-1 cytotox – kills parental KB-3-1 adenocarcinoma cells; KB-3-1 viability, CellTiter-Glo ATP luminescence, 72 h; Potency, µM (doses to about 46.1 µM), most hits filed as cytotoxic; 400,000 tested, 1.4% active; AID 1347075; note: nearly all actives have a fitted effect of over 60% in size
#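 Cytotoxicity measured as CellTiter-Glo luminescence after 72 h at 37 C. Compound titrations were pinned onto drug-naive KB-3-1 parental adenocarcinoma cells grown in DMEM with 10% FBS, and normalized data fitted to concentration-response curves.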
# HT1080NT lethal – kills 2HG-producing HT-1080-NT fibrosarcoma cells. HT-1080-NT fibrosarcoma viability, CellTiter-Glo ATP luminescence, 48 h. AID 686970. Potency, µM (highest dose often 46.1 µM), for the others: at the top dose activity, negative = less viability, actives largely listed as cytotoxic. 360,000 tested, 1.6% active;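 note: NT is the 2HG producing partner of a matched IDH1 knockdown line; 0% = DMSO-treated cells and -100% = media-only wells without cells; nearly all actives have a fitted effect of over 55% in size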
#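 HT-1080-NT fibrosarcoma cells (2HG-overproducing), 750 cells/well in RPMI with 5% FBS, dosed after 2 h and incubated 48 h at 37C. CellTiter-Glo luminescence normalized to DMSO and no-cell wells; concentration-response curves fitted and classed.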
# KB-V1 cytotox – kills drug-selected multidrug resistant KB-V1 cells; KB-V1 MDR cells viability, CellTiter-Glo, 72 h; Potency, µM (series often up to 46.1 µM), hits mostly cytotoxic; 400,000 tested, 3.4% active; AID 1347076; note: nearly all actives have a fitted effect of over 60% in size
#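 Cells of the MDR subline KB-V1 are plated, dosed with compound at multiple concentrations, and incubated 72 h at 37 degrees C; CellTiter-Glo is then added and luminescence read after 10 min.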
# * marks the source's active call; other numbers are inactive results; i = inactive; ? = inconclusive; . = not tested or not shown; ! = a repeat was not active; [ ] = another dose, or the depositor's remark. Hits are enriched below; roughly 19% of the tested compounds scored in any of these assays. Calls come from the whole dose curve; as a rule, active = well fitted curve in the direction sought with a large enough effect; inconclusive = small, poorly fitted or top-dose-only effect, or another doubt; inactive = no such curve, though single readings can be large; an effect the other way counts as inactive or inconclusive. Unless noted, % is set by controls: 0 for no effect and ±100 for the full control effect; potency is the fitted concentration of half-maximal effect.
SMILES,TDP1 cell noCPT,HT1080 IDH1KD tx,DT40 TDP1 CPT,KB-3-1 cytotox,HT1080NT lethal,KB-V1 cytotox
COc1ccc(CN2C(=O)C(CC(=O)NC3CC3)CC(C(=O)N(C)C)=C2C)cc1 (centres undefined),-6%,-1%,-8%,i,0%,i
CC(C)C(=O)N1CCN(c2ccccc2NC(=O)c2cccc3ccccc23)CC1,16µM*,-16%,?,i,-9%,i
CCc1ccc(C2CC(c3ccccc3)Nc3nc(N)nn32)cc1 (centres undefined),-19%,11%,-6%,i,2%,i
CCCC(CC)Sc1nc2c([nH]1)c(=S)n(C)c(=O)n2C (centres undefined),3.7µM*,-12%,3.7µM*,?,4%,3.7µM*
CCOC(=O)c1c(-c2ccccc2)nc2ccc(C)cn12,16µM*,5%,?,i,8%,21µM*
COCCNC(=O)C1CCCN(C(=O)c2ccc(SC(F)(F)F)cc2)CC1 (centres undefined),-4%,15%,-11%,i,5%,i
CCCCN(CC)Cc1ccc(CNC(=O)Nc2ccc(OC)cc2OC)o1,?,1%,-28%,i,-13%,i
COCc1c(C(=O)N2CCC(N(C)C)C2)cnn1-c1ncc2c(n1)-c1ccccc1CCC2 (centres undefined),-6%,.,5%[9.04 µM],.,.,.
COc1ccc(/C=C/C(=O)c2c(C)cc(C)[nH]c2=O)c2ccccc12,?,12µM*,?,?,?,i
COc1ccc(C(=O)N2CCC3(CCCN(c4cccc(-c5ccccc5)c4)C3)CC2)cc1,21µM*,.,?,.,.,.
COc1cc2c(cc1OC)n(CC(=O)Nc1ccc(C)cc1C)c(=O)n1nc(-c3ccccc3)nc21,6%,.,8%,i,.,i
COCC(=O)N(C)C[C@H]1Oc2ncc(Br)cc2C(=O)N([C@@H](C)CO)C[C@H]1C,6%,12%,2%,i,19%,i
Cn1c(CSc2nnc(SCc3ccccc3)s2)nc2ccccc21,-29%,-2%,-22%,i,8%,16µM*
O=c1c2cc(F)ccc2sn1-c1ccc(F)cc1,3.3µM*,?,2.6µM*,i,?,i
COc1cccc(NC(=O)CC(C)=O)c1,-16%,-4%,-7%,i,-8%,i
CCN(N=O)c1ccc(C=C2C=Cc3ccccc32)cc1,-26%,11%,-5%,i,7%,21µM*
Cc1ccc(C)n1-c1c(C(=O)NCCC(C)C)sc2ncccc12,18µM*,.,16µM*,i,.,i
Cc1occc1-c1nnc(SCC(=O)Nc2ccccc2)n1C,-1%,29%,-11%,i,22%,i
CCc1ccc(OCC(=O)N2CC(C(N)=O)Oc3ccccc32)cc1 (centres undefined),-26%,-2%,5%,i,3%,i
Cc1ccc(Cl)cc1NC(=O)c1nnn(Cc2ccccc2)c1N,?,.,?,?,.,i
Cc1nn(Cc2ccccc2)c(C)c1NC(=O)CCCn1nc(C)c([N+](=O)[O-])c1C,1%,1%,-6%,i,-2%,23µM*
CC(c1ccccc1)N1CCn2c(nc3cc(NC(=O)NC4CCCCC4)ccc32)C1 (centres undefined),22µM*,?,22µM*,?,16µM*,i
Cc1cccc(N2CCN(c3nc4ccc(Cl)cc4n4cnnc34)CC2)c1C,?,16%,21µM*,i,18%,i
CN(C(=O)c1ccc(OC2CCN(S(=O)(=O)N(C)C)CC2)cc1)C1CCCCC1,?,6%,21µM*,i,-1%,i
O=C(OCC(=O)N1N=C(c2ccc(Cl)cc2)CC1c1ccco1)c1ccco1 (centres undefined),?,-16%,-30%,i,-10%,i

# Source: PubChem BioAssay (National Center for Advancing Translational Sciences (NCATS))
